A selection: hits, their analogues and other compounds. The true share with any hit is near 2%.
TR SRC2 fluor cs: alters Texas Red total fluorescence, flagging assay interference. hit rate 0.29% among 280,000. TRb/SRC2 Texas Red total fluorescence interference. Potency, µM (doses to about 106 µM), inactives show at the highest dose fluorescence change, negative = quenching. AID 1479; active means well fitted curve in either direction with a large enough effect; inconclusive means small, poorly fitted or top-dose-only effect; further: potency means the concentration at half of the fitted maximal effect; on the % scale 0 is the no-effect control and ±100 the full control effect
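Human TRβ ligand-binding domain (0.6 uM) and Texas Red SRC2 peptide (20 nM) in Tris buffer with 1 uM T3 and 5% DMSO were incubated with pinned compound for 5 hr at ambient temperature. Total fluorescence was computed as S + 2P (555/632 nm).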
KDM4E inh: blocks human JMJD2E demethylase activity | B2RXH2 | JMJD2E catalytic domain, FDH-coupled NADH fluorescence (FDH is formaldehyde dehydrogenase) | Potency, µM (doses to about 57.1 µM), for inactives: at the highest dose activity change, negative = inhibition, actives largely listed as inhibitors | hit rate 1.6% among 230,000; active means well fitted inhibition curve with a large enough effect, not every such curve was filed as active; inconclusive means small, poorly fitted or top-dose-only effect, or another doubt; inactive means no such curve, though single readings can be large or run the other way;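 further: potency means the concentration at half of the fitted maximal effect; 0% = wells with enzyme and -100% = buffer wells without enzyme; nearly all actives have a fitted effect of over 50% in size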
Target sequence (B2RXH2 1-337 limits assumed): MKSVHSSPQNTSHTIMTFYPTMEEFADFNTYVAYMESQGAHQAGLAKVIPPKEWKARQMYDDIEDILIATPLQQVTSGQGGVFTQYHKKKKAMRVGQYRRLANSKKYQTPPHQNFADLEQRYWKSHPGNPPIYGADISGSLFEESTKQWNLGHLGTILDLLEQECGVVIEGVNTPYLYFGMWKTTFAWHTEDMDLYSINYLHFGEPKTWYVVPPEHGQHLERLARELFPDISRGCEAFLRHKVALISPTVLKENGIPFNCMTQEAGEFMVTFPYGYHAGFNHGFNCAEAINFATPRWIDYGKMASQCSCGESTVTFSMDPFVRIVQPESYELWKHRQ
HTT aggregate: reduces HttQ103-GFP aggregates in PC12 cells; PC12 HttQ103-GFP aggregates, Acumen cytometry, 40 h; hit rate 1.1% among 220,000; AID 1688; Potency, µM (titrated, usually from 46.1 µM), for the others: top-dose activity change, negative = inhibition, actives largely listed as inhibitors; further: potency means the concentration at half of the fitted maximal effect; on the % scale 0 is the no-effect control and ±100 the full control effect; nearly all actives have a fitted effect of over 60% in size
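Steps: seed 1500 PC12 HTTQ103-GFP cells/well; add tebufenozide, 100 nM final; add compound titration; add ATPLite reagent; quantify GFP aggregates by laser scanning cytometry.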
Coupling enz: counter-screen for Giardia aldolase inhibitors: coupling enzyme system; coupling enzyme system counterscreen, AmpLite Red fluorescence; activity change, negative = inhibition, % at 58.2 µM, hits read low; hit rate 0.67% among 290,000; in the data active means activity change below about -30%; further: on the % scale 0 is the no-effect control and ±100 the full control effect
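First, compound is pin-transferred into glyceraldehyde-3-phosphate coupling-enzyme reagent at 57.5 uM final and held 10 min at RT. Next, substrate, coupling system and AmpLite Red are added. After 20 min RT, fluorescence (525/598 nm) is read.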
TRb-SRC2 inh: disrupts binding of human TR beta to SRC2. P10828. TRbeta-SRC2 peptide binding, fluorescence polarization; receptor liganded with 1 µM T3. Potency, µM (doses to about 106 µM), inactives show at the highest dose activity change, negative = inhibition, usual class: inhibitors. hit rate 0.065% among 280,000;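 further: potency means the concentration at half of the fitted maximal effect; plate controls were bound peptide for no effect and peptide without receptor for full effect; nearly all actives have a fitted effect of over 50% in size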
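Quantitative HTS by FP: 0.6 uM TRb LBD, 20 nM labeled SRC2 20-mer, 1 uM T3, 5% DMSO; 5 hr ambient incubation; % activity per concentration and potencies from concentration series.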
HTT cytoprotect: cytoprotection in Huntington HTT-Q103 PC12 cell model; AID 1471; Potency, µM (doses to about 56.4 µM), inactives show cytoprotection (ATP increase), actives largely listed as activators; PC12 HTT-Q103 induced, cytoprotection, ATP luminescence, 40 h; hit rate 0.14% among 230,000; further: potency means the concentration at half of the fitted maximal effect; % of control where 0% means no effect; nearly all actives have a fitted effect of over 45% in size
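Compounds were screened for protection of PC12 cells against cell death after tebufenozide induction (100 nM final) of mutant Huntingtin exon 1 (Q103) fused to GFP.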
Active calls of the source: *; ? = inconclusive; . = no result shown; ! = not active in a repeat; [ ] = another dose, or the depositor's remark. Unless noted, the call rests on the fitted dose curve; in most records, active means well fitted curve in the direction sought with a large enough effect; inconclusive means small, poorly fitted or top-dose-only effect, or another doubt; inactive means no such curve, though single readings can be large; an effect the other way counts as inactive or inconclusive.

SMILES	TR SRC2 fluor cs	KDM4E inh	HTT aggregate	Coupling enz	TRb-SRC2 inh	HTT cytoprotect
O=C(O)C1CCCN1C(=O)Nc1ccc(F)cc1 (centres undefined)	2.0%	0.9%	-0.4%	0.1	?	9.2%
N#Cc1nc(Cc2ccccc2)oc1NCc1ccccc1Cl	-0.6%	-0.6%	8.91µM*	-0.1	-21.9%	-2.8%
O=C1CC(Sc2nnnn2-c2ccccc2)C(=O)N1c1cccc(Cl)c1 (centres undefined)	-4.8%	-2.7%	22.4µM*	-1.8	2.1%	25.8%[10 µM]
NCCCC[C@H](NC(=O)[C@@H]1CCCN1C(=O)[C@@H](N)CCCN=C(N)N)C(=O)N1CCC[C@H]1C(=O)N[C@@H](CCC(N)=O)C(=O)N[C@@H](CCC(N)=O)C(=O)N[C@@H](Cc1ccccc1)C(=O)O	-31.8%	.	.	4.7	-2.2%	.
CN(C)CCCN(C(=O)c1ccc2c(c1)CCCC2)c1nc2c(F)cccc2s1	4.2%	4.2%	2.5%	-37.0*	3.3%	4.7%[1.9 µM]
CCOC(=O)c1sc(NC(=O)c2cc(-c3ccc(C)cc3)nc3ccccc23)c(C#N)c1C	-7.2%	-9.1%	10µM*	4.6	5.8%	-70.4%
COc1ccc(-c2nc3sc(CCNC(=O)C(=O)Nc4c(C)cccc4C)c(C)n3n2)cc1	-0.3%	.	.	.	-7.3%	.
Cc1cccc(NC(=O)NCc2ccc3c(c2)cc(C)n3C)c1	23.4%	-7.1%	9.9%	-21.7	-15.0%	-13.2%[10 µM]
COc1ccc(C2Oc3ccccc3C3=C2C(c2cccs2)n2ncnc2N3)cc1 (centres undefined)	-2.2%	?	-24.9%	-8.8	1.2%	-48.9%
CCOc1ccc(C2C(C#N)=C(N)SC(N)=C2C#N)c(OCC)c1	-2.4%	?	11.2%	-37.0*	4.7%	4.1%[10 µM]
CC(C(O)c1ccc(O)cc1)N1CCC(Cc2ccccc2)CC1 (centres undefined)	0.8%	0.0%	-12.1%	1.3	0.0%	5.01µM*!
COC(=O)c1cc(C)nc2c1c(=O)nc(SCc1cccc(C)c1)n2C1CC1	-1.7%	.	.	.	-0.7%	.
C=CCN1c2ccccc2[C@]23C[C@@H](C(=O)OC)N(S(=O)(=O)CCCC)C2=NC(C(=O)OC)=C(C(=O)OC)[C@H]13	0.0%[11.2 µM]	-0.8%[11.4 µM]	.	2.5	2.3%[11.2 µM]	19.6%[10 µM]
CC1(C)COCN1S(=O)(=O)c1ccc(C(=O)Nc2nnc(-c3ccc(Cl)s3)o2)cc1	-1.0%	6.6%	8.7%	7.6	-4.1%	-29.9%[10 µM]
O=C(Nc1nc(-c2ccccn2)cs1)c1ccc(Br)s1	-8.7%	?	1.26µM*	-7.6	0.7%	-51.0%
Cc1cccc(C)c1NC(=O)CSCC(=O)c1ccc(O)c(O)c1	-2.0%	28.2µM*	?	3.4	-20.5%	-43.8%
Cn1c(=O)[nH]c(=O)c2c1nc([N+](=O)[O-])n2Cc1ccccc1	-1.3%	?	?	-45.4*	-2.3%	-96.6%[10 µM]
Cc1ccsc1C=C1C(=O)c2ccccc2C1=O	-7.7%	-20.7%	-1.6%	1.0	-1.7%	-7.8%
CCCCCC[C@@H]([C@@H](C)O)n1cnc2c(N)ncnc21	-0.2%	12.6µM*!	.	3.9	1.4%	-32.4%
CCCC[C@@H](C)/C=C(C)/C=C(\C)C(=O)NC1=C[C@@](O)(/C=C/C=C/C=C/C(=O)NC2=C(O)CCC2=O)[C@@H]2O[C@@H]2C1=O	-6.9%	.	.	1.1	-14.8%	.
CCOC(=O)/C=C/CCCC=O	-3.3%	-0.8%	.	1.7	10.1%	-35.2%
COc1ccc2[nH]c(=O)c(CN(Cc3ccccc3OC)Cc3nnnn3CC3CCCO3)cc2c1 (centres undefined)	-6.6%	?	16.7%	-25.2	-5.4%	-31.8%[10 µM]
CCc1ccc(NC(=O)CCCc2nnc3n(CC(C)C)c(=O)c4sccc4n23)cc1	-1.4%	.	.	.	-1.9%	.
Fc1ccccc1-c1csc(=Nc2cccnc2)n1CCCn1ccnc1	5.6%	1.4%	35.5µM*	-1.7	3.6%	3.2%[10 µM]
COc1ccc2[nH]c(=O)c(CN(CC3CCCO3)C(=O)Nc3ccc(F)cc3)cc2c1 (centres undefined)	5.4%	?	11.2µM*	5.7	-4.6%	5.3%[10 µM]
COC(=O)c1c(-c2ccccc2)c(-c2ccccc2)nn(C)c1=O	0.3%	.	.	5.1	-0.9%	.
CCOC(=O)c1c(C)oc2c1c(C(c1cccnc1)N1CCCCC1)c(O)c1ccccc12 (centres undefined)	0.2%	?	-3.4%	-36.3*	0.8%	4.2%
